Where “and” joins values, the source holds several entries; their conditions need not be identical. Equal values may be shown once. Where a structure was tested more than once in an assay, its records may differ in their call. Calls of active or inactive are those of the source. The calls were made as follows: active = hit-call score of the fitted dose curve at least 0.9, where 1 is the maximum; inactive = score below 0.9.
read-out: Tumor necrosis factor (Homo sapiens) (UniProt P01375); assay: BSK_LPS_TNFa: BioMAP Diversity Plus: LPS Assay for Tumour Necrosis Factor alpha (TNFa) Biomarker Activity (AID 2283085); settings: primary human HUVEC with PBMC; actives raise or lower the signal
Experimental: BSK_LPS is a cell-based, multiplexed-readout assay that uses umbilical vein endothelium and peripheral blood mononuclear cells, a human vascular primary cell co-culture, with measurements taken at 24 hours after chemical dosing in a 96-well plate.BSK_LPS_TNFa is an assay component measured in the BSK_LPS assay. It measures TNF-a antibody related to regulation of gene expression using ELISA technology.Data from the assay component BSK_LPS_TNFa was analyzed into 1 assay endpoint. This assay endpoint, BSK_LPS_TNFa, was analyzed with bidirectional fitting relative to DMSO as the negative control and baseline of activity. Using a type of binding reporter, gain or loss-of-signal activity can be used to understand changes in the signaling as they relate to the gene TNF. Furthermore, this assay endpoint can be referred to as a primary readout, because this assay has produced multiple assay endpoints where this one serves a signaling function. To generalize the intended target to other relatable targets, this assay endpoint is annotated to the cytokine intended target family, where the subfamily is inflammatory factor.
The levels of cell surface (or secreted, indicated by the prefix "s") biomarker endpoints were measured by ELISA. Overt cytotoxicity to cells in confluent adherent cultures (all systems other than the BT system) was assessed by measuring total protein levels using sulforhodamine B (SRB) staining in parallel cultures at the time of biomarker measurements, indicated as SRB endpoints. For proliferation assays for adherent cell types, individual cell types are cultured at sub-confluence and relative cell numbers quantified by SRB staining at time points optimized for each system (48 h: 3C and CASM3C systems; 72 h: BT and HDF3CGF systems; 96 h: SAg system). SRB was performed by staining cells with 0.1% SRB after fixation with 10% TCA and reading wells at 560 nm.Viability and proliferation of PBMC (T cells) was quantified by Alamar Blue reduction for the SAg and BT systems. For PBMC viability (referred to as PBMC Cytotoxicity within the assay endpoint names), cells were plated (75,000/well in a 96-well plate) and then chemical samples added for 1 h before addition of activators, SEB and TSST-1 (20 ng/mL final concentration each). Cells were incubated for 90 h. Then, Alamar Blue (20 uL/well) (Invitrogen, Cat DAL1100) was added for 6 h, and the plates were read with a fluorescence microplate reader at 546/580 nm (excitation/emission). For PBMC proliferation, cells were plated and activated as above but incubated for only 16 h prior to addition of Alamar Blue. Plates were read after 6 h.

Sequence of Tumor necrosis factor (Homo sapiens) (P01375 whole entry, looked up): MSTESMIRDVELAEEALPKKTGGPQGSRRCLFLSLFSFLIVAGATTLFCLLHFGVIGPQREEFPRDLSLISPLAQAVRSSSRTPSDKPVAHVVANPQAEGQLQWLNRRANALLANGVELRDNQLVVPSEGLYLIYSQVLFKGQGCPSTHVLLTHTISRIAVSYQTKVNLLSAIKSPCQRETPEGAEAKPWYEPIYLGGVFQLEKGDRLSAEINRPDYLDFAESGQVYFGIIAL

SMILES | outcome | AC50
CCCCCCCCCCCCc1ccccc1S(=O)(=O)O | inactive | –
OCCC(F)(F)C(F)(F)C(F)(F)C(F)(F)C(F)(F)C(F)(F)F | inactive | –
OC1CCCCC1 | inactive | –
C=C(C)C(=O)OCCC(F)(F)C(F)(F)C(F)(F)C(F)(F)C(F)(F)C(F)(F)F | inactive | –
CCc1ccc(CCOc2ccc(CC3SC(=O)NC3=O)cc2)nc1 (stereo not given) | inactive | –
CCCOC(=O)c1ccc(O)cc1 | inactive | –
CC[C@H](C)[C@@H](C(=O)O)n1sc2ccccc2c1=O | – | 20 µM (active)
OC1CCC(C2CCCCC2)CC1 (stereo not given) | inactive | –
CCc1nn(C2CCCCC2)c2cc(C3(C#N)CCC(C(=O)O)CC3)ccc12 (stereo not given) | – | 0.358 µM (active)
c1ccc2c(c1)Cc1ccccc1-2 | inactive | –
COc1ccc([N+](=O)[O-])cc1N | inactive | –
Cc1oc(-c2ccccc2)nc1CCOc1ccc(C[C@H](Nc2ccccc2C(=O)c2ccccc2)C(=O)O)cc1 | – | 30.4 µM (active)
c1ccc2c(c1)ccc1ccccc12 | inactive | –
OCCC(F)(F)C(F)(F)C(F)(F)C(F)(F)C(F)(F)C(F)(F)C(F)(F)C(F)(F)F | inactive | 47.6 µM (active)
CC(=O)CC(C)(C)O | inactive | –
CCCCC(CC)COC(=O)CCCCC(=O)OCC(CC)CCCC (stereo not given) | – | 3.97 µM (active)
COCC(C)O (stereo not given) | inactive | –
CCCCCCCC(=O)O | inactive | –
CN1CCC[C@H]1c1cccnc1 | inactive | –
CCCCCCCCC(=O)O | inactive | –

SMILES | outcome | AC50
O=[N+]([O-])c1ccc(O)cc1 | inactive | –
CC(O)CO (stereo not given) | inactive | –
ClC1=C(Cl)C(Cl)(Cl)C(Cl)=C1Cl | – | 18.4 µM (active)
CC#C[C@]1(O)CC[C@H]2[C@@H]3CCC4=CC(=O)CCC4=C3[C@@H](c3ccc(N(C)C)cc3)C[C@@]21C | inactive | –
CC(=O)NC1(c2cccc(F)c2)CCN(CC[C@@]2(c3ccc(Cl)c(Cl)c3)CN(c3ccccc3)C(=O)CO2)CC1 | inactive | –
C[C@@H]1C[C@H]2[C@@H]3CCC4=CC(=O)C=C[C@]4(C)[C@@]3(F)[C@@H](O)C[C@]2(C)[C@@]1(O)C(=O)COP(=O)(O)O | – | 4.47 µM (active) and 3.6 µM (active) and 5.06 µM (active)
Cc1cc(C)c(O)c(C)c1 | – | 0.352 µM (active)
O=C(O)Cc1cc(I)c(Oc2cc(I)c(O)c(I)c2)c(I)c1 | – | 17.4 µM (active)
COC(=O)CCCCC(=O)OC | inactive | –
Cc1cc(CCN2CCN(c3nsc4ccccc34)CC2)cc2c1NC(=O)CC2(C)C | – | 8.98 µM (active)
NC(=O)N(O)[C@@H]1C=C[C@H](Oc2cccc(Oc3ccc(F)cc3)c2)C1 | inactive | –
Nc1cccc2c(N)cccc12 | inactive | –
CCCCCCCCOC(=O)CCCCCCCCC(=O)OCCCCCCCC | inactive | –
CCCCCCCCCCCCCCCS(=O)(=O)Oc1ccccc1 | inactive | –
FC(F)(I)C(F)(F)C(F)(F)C(F)(F)C(F)(F)C(F)(F)I | – | 20.2 µM (active) [middle of 5 runs]
CC1=C(/C=C/C(C)=C/C=C/C(C)=C/C(=O)O)C(C)(C)CCC1 | – | 0.358 µM (active)
CC(C)(C)c1ccc(O)c(C(C)(C)C)c1 | – | 13.2 µM (active)
CCC(C)(C)C1CCC(O)CC1 (stereo not given) | inactive | –
Oc1cc2ccccc2c2ccccc12 | – | 11.6 µM (active)
